# Assay outcomes: PubChem, National Center for Advancing Translational Sciences (NCATS)
# Shown are actives, neighbours in structure and some others; about 2.1% of the full set was active somewhere.
# aSyn rescue: alpha-synuclein toxicity inhibition in yeast | Potency, µM (series often up to 46.1 µM), inactives show at the top dose growth rescue (activation), most hits filed as activators | 370,000 compounds, 0.14% hits | Yeast expressing alpha-synuclein, growth rescue, BacTiter-Glo, 24 h; also: % of control where 0% means no effect; nearly all actives have a fitted effect of over 65% in size
#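 Readout is rescue of growth in alpha-synuclein-expressing yeast, so inhibitors of toxicity appear as activators. Growth after 24 hr at 30 deg C in galactose medium is quantified by luminescence.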
# Abeta rescue: compounds reversing amyloid beta toxicity in yeast; yeast expressing A-beta42, growth rescue, OD600, 48 h; response scale: 0% DMSO, 100% iron-clioquinol control; Potency, µM (top dose mostly 46.1 µM), usual class: activators; 410,000 compounds, 0.063% hits; also: nearly all actives have a fitted effect of over 55% in size
#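 Growth rescue measured by 600 nm absorbance after 48 h yeast culture at 30 C with compound. Values normalized between DMSO and an equimolar ferric chloride plus clioquinol control.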
# TDP43 rescue: TDP-43 toxicity inhibition in yeast | TDP-43 expressing yeast growth rescue, BacTiter-Glo, 24 h | Potency, µM (doses to about 46.1 µM), for inactives: at the top dose growth rescue (activation), hits mostly activators | 410,000 compounds, 1.8% hits; also: % of control where 0% means no effect; nearly all actives have a fitted effect of over 50% in size
#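 Yeast cells expressing TDP-43 under galactose induction are exposed to compounds for 24 hr at 30 deg C. BacTiter-Glo luminescence measures growth, so protective compounds score as activators.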
# FUS yeast rescue: rescues growth of FUS-expressing yeast | Potency, µM (titrated, usually from 76.6 µM), most hits filed as activators | S. cerevisiae FUS-expressing, growth rescue, OD600, 24 h | 390,000 compounds, 0.24% hits | AID 1347120;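 also: plate controls were DMSO vehicle for no effect and reference control for full effect; nearly all actives have a fitted effect of over 55% in size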
#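 Yeast expressing FUS under galactose induction, OD 0.005 in 2% galactose medium; compounds in a dilution series, 24 h at 30C. Growth rescue by absorbance at 600 nm; CP55940 positive control, DMSO negative.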
# The depositor's hits bear a star; i = inactive; ? = inconclusive; · = no result given; [ ] = remark or other dose. Calls follow the shape of the dose curve; as a rule, active = well fitted curve in the direction sought with a large enough effect; inconclusive = small, poorly fitted or top-dose-only effect, or another doubt; inactive = no such curve, though single readings can be large; an effect the other way counts as inactive or inconclusive. Potency is read from the fitted curve at half-maximal effect.
SMILES,aSyn rescue,Abeta rescue,TDP43 rescue,FUS yeast rescue
O=C(N/N=C/c1c[nH]c2ccccc12)c1ccn(Cc2ccc(Cl)cc2)n1,0.9%,i,10.2%,i
CN(CC(=O)Nc1cccc(Cl)c1)S(=O)(=O)/C=C/c1ccccc1,?,i,17.8µM*,i
O=c1c2ccccc2ncn1Cc1cccc2ccccc12,18.6%,i,11.2µM*,i
COc1cccc(-c2cc3nc(C)cc(N4CCN(C(=O)c5ccoc5)CC4)n3n2)c1,-0.6%,i,0.0%,i
CCOc1ccccc1-c1nc(-c2ccncc2)no1,10.1%,i,17.8µM*,i
O=C1CC(c2nc3ccccc3n2Cc2c(F)cccc2Cl)CN1c1cccc(C(F)(F)F)c1 (stereo not drawn),·,i,25.1µM*,i
CCOC(=O)C1CCCN(C2CC(=O)N(c3ccc(N4C(=O)CC(N5CCCC(C(=O)OCC)C5)C4=O)cc3)C2=O)C1 (stereo not drawn),5.7%,i,8.0%,i
O=S(=O)(Nc1ccc(F)cc1Cl)c1ccc(-c2cnc(C3CC3)o2)cc1,?,?,35.5µM*,i
CN(C)S(=O)(=O)N1CCC(Oc2cccc(C(=O)N3CCCCCCC3)c2)CC1,-0.7%,?,18.5%,i
O=c1c2c3c(sc2ncn1-n1cccc1)CCCCC3,6.6%,i,12.6µM*,i
Cc1cc(-c2nc(-c3ccncc3)no2)ccc1[N+](=O)[O-],-2.6%,i,11.2µM*,i
O=C(Nc1ccccc1Br)C(Cc1ccccc1)NS(=O)(=O)c1cccc2nsnc12 (stereo not drawn),·,i,17.1%,i
Cc1[nH]c2ccc(C(=O)N3CCN(c4ccccc4Cl)CC3)cc2c1C,17.8µM*,i,20µM*,i
CC(=O)Nc1cc(-c2ccc(F)cc2)cn2c(-c3ccc(F)c(Cl)c3)cnc12,-15.1%,i,20µM*,i
CCC(=O)c1ccc(OCC(=O)OCC(=O)NCC2CCCO2)cc1 (stereo not drawn),-1.4%,i,-10.5%,i
O=c1oc2ccccc2n1CCCOc1ccccc1Cl,·,i,15.8µM*,i
COc1ccccc1OCCCCn1c(C2CC(=O)N(c3ccccc3Cl)C2)nc2ccccc21 (stereo not drawn),·,i,29.7%,i
O=C(c1ccc2ccccc2n1)N1CCN(S(=O)(=O)c2ccc(Cl)cc2)CC1,12.6%,i,25.1µM*,i
CCOc1ccc(S(=O)(=O)N2CCOCC2)cc1NC(=O)CCOc1ccc(C(C)(C)C)cc1,-2.6%,i,?,i
COc1cnn(C(C)(C)C)c(=O)c1Cl,0.0%,i,-15.9%,i
CCOc1ccc(N2C(=O)CC(N3CCN(c4ccc(Cl)cc4)CC3)C2=O)cc1 (stereo not drawn),-15.3%,i,14.1µM*,i
O=C(c1ccc2ncsc2c1)N1CCN(c2cccc(C(F)(F)F)c2)CC1,-1.9%,17.8µM*,0.0%,?
O=C(NCC(=O)N1CCN(Cc2ccccc2)CC1)c1ccc(Br)o1,-7.0%,i,-6.6%,i
COc1ccc(-c2csc3nc[nH]c(=O)c23)cc1OC,-2.8%,i,-11.9%,i
CC1(C)Cc2ccccc2-c2nnc(SCc3ccc(C#N)cc3)n21,17.9%,i,12.6µM*,i
SMILES,aSyn rescue,Abeta rescue,TDP43 rescue,FUS yeast rescue
CCOC(=O)N/N=C/c1ccc(C)o1,1.4%,i,-9.1%,i
COc1cc(N2C(=O)C=CC2=O)ccc1N1C(=O)C=CC1=O,14.7%,i,20µM*,·
CCOc1ccc(-c2noc(-c3ccncc3)n2)cc1OCC,-1.0%,i,0.0%,i
O=C(NNc1nc2ccc(F)cc2s1)c1cccc(F)c1,?,?,12.6µM*,i
O=C(c1c(F)c(F)c(F)c(F)c1F)N1CCN(c2cccc(C(F)(F)F)c2)CC1,4.7%,i,15.8µM*,i
CCCCn1c(CN2CCN(c3cccc(Cl)c3)CC2)nc2c1c(=O)n(C)c(=O)n2C,2.1%,i,20µM*,i
CCc1ccccc1Oc1nc(NC(C)C)nc2ccsc12,-16.3%,i,20µM*,i
CN(C)CC(=O)N[C@@H]1C[C@@H]2O[C@@H](CO)CC[C@@H]2O[C@@H]1CCc1ccc(-c2ccc(F)cc2)cc1,·,·,·,i
COc1ccc(-c2csc(C(C)(NC(C)=O)c3ccc(OC)cc3)n2)cc1 (stereo not drawn),-20.7%,i,?,i
Cn1nccc1-c1coc2c(C(=O)NCc3ccccc3)cccc12,14.2%,i,3.55µM*,i
COC(=O)c1sccc1NC(=O)Nc1cccc(Cl)c1Cl,0.1%,i,2.7%,i
O=C(O)C1C2C=CC(C2)C1C(=O)NCc1ccc2c(c1)OCO2 (stereo not drawn),3.2%,i,2.1%,i
CCOc1ccc(C2=NC(c3cccs3)=Nc3ccc(CC)cc3N2)cc1OCC,·,i,11.9%[9.22 µM],?
COc1cccc(-c2cc(C(=O)N3CCN(c4ncccn4)CC3)c3ccccc3n2)c1,4.2%,i,17.8µM*,·
Cc1cc2cc(C(=O)N3CCc4c([nH]c5ccccc45)C3c3ccccn3)ccc2o1 (stereo not drawn),?,i,25.1µM*,?
Clc1ccc(OCc2nnc(-c3ccccc3Br)o2)cc1,12.3%,i,6.4%,i
NC(=O)c1cn(-c2ccccc2)nc1-c1cccnc1,0.2%,i,12.6µM*,i
C[C@@H]1CCCCO[C@@H](CN(C)Cc2ccc(Cl)c(Cl)c2)[C@@H](C)CN([C@H](C)CO)C(=O)c2cc(NC(=O)Nc3ccccc3)ccc2O1,-2.4%,i,-3.5%,28.2µM*
O=C(CC1C(=O)N(c2ccccc2)C(=O)N1Cc1ccc2c(c1)OCO2)Nc1ccccc1 (stereo not drawn),·,i,-0.1%,i
Cc1cc2occ(CC(=O)N(C)CC(=O)Nc3ccccc3C(F)(F)F)c2cc1C,1.5%,i,20µM*,i
CC(C)(C)OC(=O)NCCCC[C@H](NC(=O)c1[nH]cnc1C(=O)Nc1ccccc1)C(=O)OC(C)(C)C,-6.1%,i,3.4%,?
CN(C(=S)NC(=O)C12CC3CC(CC(C3)C1)C2)c1ccc(O)cc1,-4.8%,i,17.8µM*,i
CC(C)N(Cc1ccccc1)C(=O)c1cc2ccc3cccnc3c2[nH]1,·,i,22.4µM*,i
CC1CCN(c2oc(-c3ccco3)nc2S(=O)(=O)c2ccccc2)CC1,-5.0%,i,15.8µM*,i
CCOc1ccc(N2CC(c3nc4ccccc4n3Cc3ccccc3F)CC2=O)cc1 (stereo not drawn),·,i,0.8%,i
Clc1cccc(-c2nc3ccc(Cl)cn3c2Cc2ccsc2)c1,0.0%,i,?,i
S=c1nn[nH]n1C12CC3CC(CC(C3)C1)C2,-18.4%,i,7.94µM*,i
O=C(Cn1nnc2ccccc2c1=O)N[C@@H](Cc1ccccc1)C(=O)O,0.5%,i,-2.2%,i
CCOC(=O)N/N=C/c1ccc(Oc2ccccc2)cc1,1.4%,?,17.8µM*,i
CCC(C)CN1C(=O)CN(S(C)(=O)=O)CC1(C)C(=O)NCc1ccccc1 (stereo not drawn),0.2%,i,5.2%,i
